From ChEMBL document CHEMBL4513216, “Probing the Open Global Health Chemical Diversity Library for Multistage-Active Starting Points for Next-Generation Antimalarials” (ACS Infect Dis, 2020)
Among all 69,000 compounds or so, about 8,600 (12%) showed an effect of 50% or more. For the sample, strong results were picked, then their nearest neighbours and some compounds at random.

test system: Plasmodium berghei; experiment: Screen against P. berghei liver stage (PbLuc), transformed with Luciferase, at 10uM; type: functional, HepG2; settings: tested at 10 uM

Row | Structure (SMILES) | INHIBITION [%]
1 | Cc1nn(C)c(C)c1NC(=O)CCn1ncc2ccccc21 | 35.8
2 | CC(C)c1noc(OCc2cccc(C#N)c2)n1 | 46.1
3 | N#Cc1cccc(CN2CCC3(CC(C(=O)NCC4CC4)=NO3)C2)c1 (centres undefined) | 52
4 | CCOc1ccc(CN(C)C(=O)c2nc(N3CCCC3)ncc2Cl)cc1 | 24.8
5 | O=C1C[C@H]2[C@@H](CCN2C(=O)Cc2ccccc2)N1Cc1cccnc1 | -6.05
6 | Cc1cc(C)n(CC(C)CNC(=O)NCc2c(C)cc(C)[nH]c2=O)n1 (centres undefined) | 42.3
7 | Cn1c(C2CC2)nc2c1CCN(CC(=O)NC1CCCCNC1=O)C2 (centres undefined) | 52
8 | CC(C)n1cnnc1C1CCCN(C(=O)COCc2ccccc2)C1 (centres undefined) | 2.3
9 | Cc1ccc(C(=O)Nc2ccc(N(C)C)nc2)n1C | -130
10 | Nc1cc(CCC2CN(Cc3ccc4c(c3)OCCO4)CCO2)ccn1 (centres undefined) | 69.3
11 | O=C(Nc1cc(C(F)(F)F)c[nH]c1=O)C1CCNCC1 | 11.9
12 | O=C(C1CCCO1)N1CCc2onc(-c3ccc(Cl)cc3)c2C1 (centres undefined) | 59.1
13 | O=C1CC2(CCN(Cc3ccncc3)C2)CN1c1ccc2c(c1)OCO2 (centres undefined) | 31.1
14 | O=S(=O)(c1cccs1)N1CCCC2(COCCN(c3cccnc3)C2)C1 (centres undefined) | 82.3
15 | COCCOC1CCN(C(C(=O)O)c2c(Cl)cccc2OC)CC1 (centres undefined) | 50.3
16 | O=C(c1cn(-c2ccc(F)cc2)nn1)N1CCCC(n2cccn2)C1 (centres undefined) | -73.2
17 | CCN(CCCNc1ncnc2cc(F)c(F)cc12)S(C)(=O)=O | -4.93
18 | O=C(N1CCOCC1)N1CCc2ncc(CN3CCCCC3)n2CC1 | 15.9
19 | CC(C)(C)n1cc(C(=O)N2CCN(Cc3ccccc3F)CC2)cn1 | 71.4
20 | CCS(=O)(=O)CCN1CCN(C2CCC(C(C)C)CC2)CC1 (centres undefined) | 13.8
21 | COCCNC(=O)c1ccc2c(=O)n3c(nc2c1)CCCCC3 | 40.8
22 | CC1CCCN(C(=O)CCc2cccnc2)C1 (centres undefined) | 20.9

Row | Structure (SMILES) | INHIBITION [%]
23 | O=C(NCc1ccccc1-n1cccn1)N1CCC(N2CCCC2)C1 (centres undefined) | 17.4
24 | CCOC(=O)C1(Cc2cccc(Cl)c2)CCCN(Cc2ncc[nH]2)C1 (centres undefined) | 46.7
25 | Cc1occc1C(=O)N1C[C@H](Oc2ccccn2)[C@H]2OCCC[C@H]21 | 34.9
26 | CC(C)CN1CCC2(CCN(Cc3ccc(F)cc3)CC2)C1=O | -15.9
27 | O=C(CN1CCc2c(ncn2C2CC2)C1)NC1CCOCC1 | 5.7
28 | CCOCCCC(=O)N(C)C(c1cccc(F)c1)c1ccccn1 (centres undefined) | -18
29 | Cc1nnc(N2CC[C@H]3C[C@@H](C(=O)NC4CCCC4)O[C@H]3C2)s1 | 61.4
30 | CCN(CC)CC1CCN(Cc2ncc(C(C)(C)C)o2)CC1 | 47.4
31 | CCc1cnc(N2C[C@@H]3C[C@H](C(=O)NC)[C@H](C2)O3)nc1 | -45.8
32 | NC(=O)C1CCN(C(=O)NCc2ccccc2-n2cccn2)CC1 | 44.1
33 | CCOc1ccc(CNC(=O)N(C)Cc2ncnn2C)cc1C | 49
34 | CN(Cc1cccs1)c1nc2c(cnn2C(C)(C)C)c(=O)[nH]1 | 53.5
35 | CSc1[nH]nc(NC(=O)c2ccccc2)c1C#N | 23.1
36 | O=C1CN(Cc2nnc(-c3ccc(Br)cc3)o2)CCN1 | 10.8
37 | Cc1nc(-c2ccsc2)ccc1C(=O)NCCC1CCCO1 (centres undefined) | 52.7
38 | COc1cc(CNC(=O)Nc2nnc(C(C)C)s2)ccn1 | -69.3
39 | CN(C)C(=O)COCC1CN(S(C)(=O)=O)Cc2ncn(C)c21 (centres undefined) | 38.2
40 | NC(=O)CN1CCCN(C(=O)Cc2ccc(Br)cc2)CC1 | 54.4
41 | CC(C)(C)c1c[nH]c([C@@H]2COCCN2C2CCC2)n1 | 23
42 | O=C(COc1ccccc1NCc1ccoc1)N1CCOCC1 | -5.22
43 | N#Cc1ccc(OCC(O)CN2CCC(c3ccn[nH]3)CC2)cc1 (centres undefined) | 7.08
44 | CN(CC(=O)Nc1nncs1)CC1CCCN1c1cccnn1 (centres undefined) | 3.77

Row | Structure (SMILES) | INHIBITION [%]
45 | CC1=N[C@@]2(CC[C@@H]3CN(C(=O)NCCc4ccccc4)C[C@@H]32)C(=O)N1 | 13.6
46 | CCc1noc(C(C)N2CCC(C)CC2)n1 (centres undefined) | 2.97
47 | COCCn1cnnc1CN(C)c1nc(N)nc2c1CCCC2 | 23.3
48 | COc1ccc(CN2C[C@@H]3OCCN(CCN4CCCC4)[C@@H]3C2)cc1 | 82.3
49 | CS(=O)(=O)NC1(CCc2ccc(NC(=O)C3CC3)nc2)CCCCC1 | 40.6
50 | Cc1c(C(=O)NCCCS(C)(=O)=O)cccc1-c1ccccn1 | -12.1
51 | CCn1ccnc1CN1CCN(CC(O)CN2CCOCC2)CC1 (centres undefined) | 12.415
52 | CCN(CC1CCCO1)S(=O)(=O)c1cc(NC(C)=O)ccc1C (centres undefined) | 47.7
53 | O=C(c1ccc(N2CCOCC2)nc1)N1CCCC(n2ccnc2)C1 (centres undefined) | 13.05
54 | CCOC(=O)[C@]12CCCN(Cc3nccs3)C[C@H]1CN(S(C)(=O)=O)C2 | 5.96
55 | Cc1nc(C)n(CC2CCCCN2CC(=O)Nc2nnc(C)s2)n1 (centres undefined) | 4.71
56 | CCn1nc2c(cc1=O)CN(CC(=O)Nc1nccs1)CC2 | 18.2
57 | COCCOC1CCN(C(=O)NCc2coc3ccccc23)CC1 | 46.1
58 | Cc1cc(C(=O)N2CCCC(c3cc(C(F)(F)F)[nH]n3)C2)on1 (centres undefined) | 33.8
59 | CCCNC(=O)c1[nH]nc(C2CC2)c1Br | -59.9
60 | CC(NCc1cnc(C2CCC2)s1)c1cccc(-n2ccnc2)c1 (centres undefined) | 29.7
61 | Cc1nccc([C@H]2C[C@@H]3CCN(S(C)(=O)=O)C[C@H]3O2)n1 | 33.2
62 | Cc1ccccc1C(=O)N1CCO[C@H]2[C@H](OCCN(C)C)CC[C@@H]21 | -0.371
63 | CN(Cc1cnn(C)c1)C(=O)NCc1ccc2c(c1)OCCO2 | -26.85
64 | Cc1nn(C)c(C)c1-c1cnc(C2CCCN(C)C2)cn1 (centres undefined) | -28.6
65 | Cc1noc(C)c1CN1CCN(Cc2ccncc2)c2ncccc2C1 | 29
66 | O=C(Cn1cc(I)cn1)N1CCNC1=O | -28

Row | Structure (SMILES) | INHIBITION [%]
67 | CC(C)CN1CCCC12CCN(c1nncs1)C2 (centres undefined) | 37.8
68 | COCC(=O)N1CCC(c2cncc(-c3cccc(F)c3)n2)CC1 | 8.72
69 | Cc1c(Cl)cccc1N1CC(c2nnc(N)s2)CC1=O (centres undefined) | 35.8
70 | Cc1cc(C)n(C2CCN(S(C)(=O)=O)CC2)n1 | -0.232
71 | Cc1cc(C)n(CCN2CCC(N(C)Cc3nnc(C)n3C)C2)n1 (centres undefined) | 54.6
72 | Cc1nc(N2CC[C@@H](NC(=O)c3cnccn3)[C@H](O)C2)c2ccsc2n1 | 85.1
73 | Cn1ccc(C(=O)N2C[C@@H]3CCN(c4cccnc4)C[C@@H]3C2)n1 | 32.1
74 | COc1ncccc1CN1C[C@H]2CCN(c3ncccn3)C[C@H]2C1 | 56.4
75 | CN(CCS(=O)(=O)c1cc(Cl)ccc1Cl)CC(N)=O | 10.6
76 | CN(Cc1cc(C(C)(C)C)n[nH]1)Cc1c[nH]nc1-c1ccc(F)cc1 | 47.6
77 | CN(C)CC(=O)N1CCOC2(CCCN(c3ncccc3F)C2)C1 (centres undefined) | 21.8
78 | CC(C)CN(CC(O)c1ccc(F)cc1)C(=O)c1csnn1 (centres undefined) | -3.48
79 | O=C(c1ccoc1)N1CC[C@@H]2O[C@@H](COCC3CCOCC3)CC[C@@H]21 | 38.1
80 | CNS(=O)(=O)c1cccc(C(C)NCc2ccc(F)c(F)c2)c1 (centres undefined) | 59.4
81 | COc1ccc(C(=O)N2CCC(Oc3ccc(C)cc3)(C(=O)O)CC2)o1 | 14.3
82 | CCOc1ccccc1-n1c(-c2cn(CC)nc2C)n[nH]c1=O | 18
83 | COc1cccc(CN2C[C@@H]3CC[C@@](O)(c4ccccn4)[C@@H]3C2)c1OC | 24.8
84 | Cc1nc(C(=O)N(C)C)nn1-c1ccccc1C(C)C | 30.8
85 | CNc1snc(C)c1C(=O)N1CCCC(n2cc(C)cn2)C1 (centres undefined) | 58.5
86 | Cn1cc(C(O)CNC(=O)c2ccc(F)cc2Cl)cn1 (centres undefined) | 51.6
87 | CCN(Cc1cccc2c1OCO2)C(=O)Nc1ccccn1 | -67.3
88 | N#Cc1cccc(OC23CCCN(CC2)C3)c1 (centres undefined) | 21.2

Row | Structure (SMILES) | INHIBITION [%]
89 | CCN(CC)CC1CN(Cc2ccco2)Cc2nccn2C1 (centres undefined) | -33.9
90 | Cc1cc(C)n(CCCC(=O)N2CCc3ncc(Cl)cc3C2)n1 | -50.2
91 | CCC(=O)N1CCC(NCc2cc(C(F)(F)F)ccc2Cl)C1 (centres undefined) | 42.6
92 | Cc1nnsc1C(=O)N1C[C@@H]2CC[C@H]1CN(c1cnccn1)C2 | 4.35
93 | NC(=O)c1ccc(C(=O)N2CCCC(n3ccnc3)C2)s1 (centres undefined) | 23.4
94 | Cc1nc(C)n(CC2CCCCN2c2ncnc3ccsc23)n1 (centres undefined) | 27.8
95 | Cc1csc2c(N3CCNC(C(=O)NCc4cccnc4)C3)ncnc12 (centres undefined) | 16.9
96 | CN(C)C(=O)Cn1c2c(ccc1=O)CCN(Cc1cnn(C)c1)CC2 | 52.4
97 | CC[C@@H]1N(Cc2ccoc2)CCC[C@]12CCC(=O)N2CCOC | -11.2
98 | OC(CN1CCN(Cc2cc(F)ccc2F)CC1)C1CC1 (centres undefined) | -6.11
99 | CCCc1nc(CN2CCCN(Cc3nccn3C)CC2)no1 | 25.6
100 | CC(C)CNC(=O)[C@H]1CCS(=O)(=O)[C@@H]2CN(Cc3cccc(Cl)c3)C[C@H]12 | 36.8
101 | N#Cc1cccc(C(=O)N2CCN(c3ncccn3)CC2)c1 | 62.1
102 | CCN1C(=O)CCC12CCC(NC(=O)c1cnccn1)CC2 (centres undefined) | -43
103 | Cc1cc(C2CCC2)nc(NCC(C)(C)CO)n1 | -7.53
104 | OC1(CN2CCC(Oc3cccnc3)CC2)CNCCOC1 (centres undefined) | -16.8
105 | N#Cc1ccc(OCC(O)CN2CCN(c3nccs3)CC2)cc1 (centres undefined) | 87.6
106 | O=C(c1cc(Cl)c2c(c1)OCO2)N1CCN(c2ncccn2)CC1 | 15.4
107 | Cc1ccccc1NC(=O)N1CC[C@@H]2CN(CC(C)C)S(=O)(=O)[C@@H]2CC1 | -13.4
108 | O=C(N1CCOCC1)[C@@]12CCO[C@@H]1CCN(C1CCOCC1)C2 | 38.5
109 | Cc1cc(C[S+]([O-])Cc2ccccc2C)no1 (centres undefined) | -23.3
